# Experimental data taken from paper PMC4336329 (PLoS ONE, 2015).
# Screen size: about 310,000 compounds; about 14,000 (4.5%) showed an effect of 50% or more. The effect is printed as a negative number. The sample as a whole holds a higher share of strong results than the screen did.
# Molecular target: human ether-à-go-go-related gene (hERG) potassium channel (human, UniProt Q12809)
# Test: primary screen, population patch clamp on CHO cells stably expressing hERG; higher = less effect of the substance
# Procedure: Briefly, Chinese hamster ovary (CHO) cells stably expressing the hERG channel were dislodged from tissue culture flasks and dispensed into PPC plates. […] During the recording, background leak currents were estimated by a 100 ms step to -80 mV from an initial holding potential of -70 mV and subtracted from the subsequent current measurement. The campaign was conducted in two phases using slight differences in recording protocol. In the first phase, the initial voltage pulse used a 100 ms step to -30 mV from a holding potential of -70 mV, a 2 s conditioning step to +25 mV, and a 2 s test step to -30 mV. During the second phase of the screen, the potential during the conditioning step was raised to +45 mV. In both phases of the campaign, a secondary voltage pulse was applied using the same parameters as the second phase initial pulse. The initial and secondary pulses were applied in the absence of compound, and upon application of 1 μM and 10 μM test concentrations. […]
# 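Also: peak tail current of the secondary pulse compared with the same well before compound.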
# Chain of human ether-à-go-go-related gene (hERG) potassium channel (Q12809 whole entry, looked up): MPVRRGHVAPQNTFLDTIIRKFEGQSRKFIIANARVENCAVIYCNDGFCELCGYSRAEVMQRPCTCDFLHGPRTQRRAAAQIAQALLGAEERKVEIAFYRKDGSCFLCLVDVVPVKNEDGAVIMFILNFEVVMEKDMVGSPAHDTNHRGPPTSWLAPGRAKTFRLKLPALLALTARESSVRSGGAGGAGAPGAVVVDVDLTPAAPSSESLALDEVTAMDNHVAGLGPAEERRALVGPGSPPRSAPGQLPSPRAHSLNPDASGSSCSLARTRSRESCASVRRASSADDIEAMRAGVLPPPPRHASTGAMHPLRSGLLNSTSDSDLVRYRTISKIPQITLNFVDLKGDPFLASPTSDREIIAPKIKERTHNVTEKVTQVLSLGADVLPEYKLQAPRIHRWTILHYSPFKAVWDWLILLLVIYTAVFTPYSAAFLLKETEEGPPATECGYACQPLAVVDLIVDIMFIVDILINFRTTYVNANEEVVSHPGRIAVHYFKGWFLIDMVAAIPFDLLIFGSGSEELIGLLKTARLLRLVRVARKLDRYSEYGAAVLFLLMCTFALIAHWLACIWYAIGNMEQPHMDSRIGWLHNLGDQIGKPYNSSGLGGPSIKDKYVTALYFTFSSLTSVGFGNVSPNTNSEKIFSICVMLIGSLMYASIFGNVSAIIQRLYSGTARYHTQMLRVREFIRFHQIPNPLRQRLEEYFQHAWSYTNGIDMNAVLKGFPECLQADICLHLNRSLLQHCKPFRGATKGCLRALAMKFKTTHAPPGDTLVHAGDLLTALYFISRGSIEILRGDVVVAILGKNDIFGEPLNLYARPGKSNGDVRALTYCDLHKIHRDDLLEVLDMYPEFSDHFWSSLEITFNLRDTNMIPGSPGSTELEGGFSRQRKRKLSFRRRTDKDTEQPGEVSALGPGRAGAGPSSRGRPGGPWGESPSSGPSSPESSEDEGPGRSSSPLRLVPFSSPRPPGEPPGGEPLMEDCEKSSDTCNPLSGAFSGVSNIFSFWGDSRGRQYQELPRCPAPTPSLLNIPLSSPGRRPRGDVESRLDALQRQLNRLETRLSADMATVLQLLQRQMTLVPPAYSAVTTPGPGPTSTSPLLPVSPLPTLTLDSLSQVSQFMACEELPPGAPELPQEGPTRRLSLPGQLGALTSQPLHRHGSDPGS
row,SMILES,"hERG current change (%, negative = inhibition) at 10uM"
1,CCC(OCC(O)CN1CCCCC1)c1ccccc1.Cl (centres unmarked),16.9%
2,CCCN(CCC)CCCNC(=O)c1ccc2c(Cl)c3c(nc2c1)CCC3,-29.1%
3,CC(=O)NCCC(=O)Nc1cc(S(=O)(=O)N2CCCCC2)ccc1N1CCN(C)CC1,-9.13%
4,Cc1cc2nc(CO)[nH]c2cc1C,14.9%
5,COc1ccc(Nc2nc(N)c([N+](=O)[O-])c(N3CCCC3)n2)cc1,-22.8%
6,CCN1CCN(CC(O)COCC2COc3ccccc3O2)CC1.Cl (centres unmarked),-4.69%
7,COc1ccc(C(=O)N2CCC(O)(c3ccc(Cl)cc3)CC2)cc1OC,-51.9%
8,CC1Cc2ccccc2N1c1ncnc2c1nnn2Cc1ccccc1 (centres unmarked),-0.652%
9,N=C1c2ccccc2CN1c1ccc(S(=O)(=O)N2CCCCC2)cc1,-62.5%
10,O=C(Cc1ccccc1)Nc1ncccc1Cl,6.6%
11,Cc1ccc(C(C)C)c(OCC(=O)Nc2ccc3c(c2)nc(CN2CCCC2)n3C)c1,-76.2%
12,Cc1ccc(OCC(=O)O/N=C(\N)Cc2ccc([N+](=O)[O-])cc2)cc1C,-32.7%
13,CCC1CCCCN1CCCNC(=O)C1CCN(c2nnc(-n3cccc3)s2)CC1 (centres unmarked),-18.7%
14,Cc1ccc(CCNC(=O)CN2CCN(Cc3ccccc3F)C2=O)cc1,-8.3%
15,O=C(CN1CCN(S(=O)(=O)c2ccccc2)CC1)NC1CC1,15.3%
16,CCc1ccc(S(=O)(=O)NCCc2cn3ccc(C)cc3n2)s1,-54.2%
17,Cc1cc(Cn2nnc3ccccc32)c(O)c(C(C)(C)C)c1,19.3%
18,Cc1ccccc1NC1=NCC(C)S1 (centres unmarked),-2.32%
19,O=C(Cn1[nH]c(=O)c2ccccc2c1=O)N1CC=C(c2ccccc2)CC1,-4.76%
20,CSc1ccc(CN2CCN(Cc3ccccc3)C(CCO)C2)cc1 (centres unmarked),-56.8%
21,COc1cc(C2CC(=O)N3CN(Cc4ccco4)CSC3=C2C#N)ccc1OCc1ccccc1 (centres unmarked),15.1%
22,COc1cc(N2C(=O)c3ccccc3C2=O)c(Cl)cc1C(=O)OCC(=O)N(C)C,-28.5%
23,CCN(C(=O)CSc1n[nH]c(-c2cccs2)n1)C1CCS(=O)(=O)C1 (centres unmarked),12.2%
24,CC(C)CCN1CCN(Cc2cccn2-c2nccs2)CC1CCO (centres unmarked),-52.1%

row,SMILES,"hERG current change (%, negative = inhibition) at 10uM"
1,CCc1ccc(S(=O)(=O)Nc2c(C)n(C)n(-c3ccccc3)c2=O)cc1,-2.47%
2,O=C(O)CC1(CC(=O)Nc2cc(C(F)(F)F)cc(C(F)(F)F)c2)CCCCC1,18.6%
3,CCc1ccc2[nH]c(=O)c(-c3ccccc3)c(O)c2c1,17.5%
4,Cc1cc(=O)oc2cc(OCC(=O)NCCCN3CCCC3=O)ccc12,29.5%
5,CCOC(=O)c1nc(C)nc(Sc2n[nH]c(-c3cc(C(F)(F)F)cc(C(F)(F)F)c3)n2)c1C,-19.5%
6,Cc1ccc(OCC(O)Cn2c(=N)n(CCN3CCCCC3)c3ccccc32)cc1.Cl (centres unmarked),-72.9%
7,CC(C)CCCN1CCN=C1N(C)C,8.91%
8,CCOC(=O)C1(CC2CCCCO2)CCN(S(=O)(=O)c2cccc(F)c2)CC1 (centres unmarked),29.8%
9,CS(=O)(=O)Nc1ccc(C2=NN(C(=O)c3ccco3)C(c3ccccc3)C2)cc1 (centres unmarked),-77.6%
10,O=C(c1ccco1)N1CCCC(c2nc3c(nnn3Cc3cccc(Cl)c3)c(=O)[nH]2)C1 (centres unmarked),-54.5%
11,COc1ccc(CNC(=O)[C@H](C)NC(=O)C2CCN(C(=O)[C@@H](N)CCSC)CC2)cc1,5.47%
12,COc1ccc(C(CNC(=O)c2ccc(-c3cccc(C(F)(F)F)c3)o2)N2CCOCC2)cc1 (centres unmarked),-6.09%
13,COc1cccc(CC2(CO)CCN(Cc3ccc(NC(C)=O)cc3)CC2)c1,-50.7%
14,O=C(OCC(=O)c1ccc([N+](=O)[O-])cc1)/C(=C\c1ccc(Cl)cc1)NC(=O)c1ccccc1,-64.4%
15,O=C(CN1CCC(n2nnc3cc(C(F)(F)F)ccc32)CC1)N1CCc2ccccc21,-19.9%
16,O=C(COc1ccc(Cl)cc1)Nc1ccc2c(c1)nc1n2CCOC1,-34%
17,CC(C)(C)c1ccc(C(=O)N/C(=C\c2cccc([N+](=O)[O-])c2)C(=O)Nc2cccc(C(=O)O)c2)cc1,12.7%
18,Cc1ccc2nc(NC(=O)/C=C/c3ccc4c(c3)OCO4)sc2c1,14.8%
19,COc1ccc(NC(=O)CN(C)C(=O)CN2C(=O)NC3(CCCCC3)C2=O)cc1,3.29%
20,CC(NC(=O)C(=O)NCCN1CCN(C(=O)c2ccc([N+](=O)[O-])cc2)CC1)c1ccccc1 (centres unmarked),-75.1%
21,Cc1nc2ccccc2c(=O)n1-c1ccc(Cl)cc1[N+](=O)[O-],10.1%
22,Cc1ccc(CNC(=O)c2cc3c(s2)CN(Cc2ccccc2)C3)cc1.Cl,3.85%
23,O=S(=O)(Cc1ccccc1)N1CCCC(c2nc(-c3ccc(F)cc3)no2)C1 (centres unmarked),-3.59%
